This is an account of results in PubChem BioAssay (Tox21).

Values without a mark were called inactive. Inconclusive results are not listed. Activity calls are given as the source filed them. Unless noted, the call rests on the fitted dose curve.

The nature of assay [1]: Nuclear factor erythroid 2-related factor 2/antioxidant responsive element (Nrf2/ARE) small molecule agonists: qHTS cell viability counter screen in human keratinocytes (AID 1919968; active means well fitted curve in the direction sought with a large enough effect in the repeat runs; an effect the other way counts as inactive or inconclusive; further: nearly all actives have a fitted effect of over 55% in size). In outline:
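Cytotoxicity was multiplexed with the Nrf2/ARE luciferase assay in the same wells. Stably transfected HaCaT keratinocytes were treated with test compounds for 23 h at 37 C. Cell viability was then measured by CellTiter-Fluor fluorescence.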

Assay [2] is described as follows: Nuclear factor erythroid 2-related factor 2/antioxidant responsive element (Nrf2/ARE) small molecule agonists: luciferase reporter gene qHTS assay in human keratinocytes (AID 1919969). Further: nearly all actives have a fitted effect of over 35% in size. Further: potency means the concentration at half of the fitted maximal effect.
Assay [3] concerns the target Gonadotropin-releasing hormone receptor (Homo sapiens) (UniProt P30968). As to the kind of experiment: Human gonadotropin-releasing hormone receptor (GnRHR) small molecule agonists, calcium flux assay in GnRHR-HEK293 cells (AID 1920063). Further: nearly all actives have a fitted effect of over 35% in size. The method in brief: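 Agonist activity was measured as intracellular calcium flux in HEK293 cells engineered to stably express human GnRHR. After dye loading for 1 hour at 37 C, compounds in DMSO were added and fluorescence was followed for 3 minutes.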
(In general: Calcium flux is commonly read through the fluorescence of an indicator in the cells.)

In assay [4] the target is KiSS-1 receptor (Homo sapiens) (UniProt Q969F8). As to the kind of experiment: Human kisspeptin (KISS1R) small molecule agonists, calcium flux assay in KISS1R-HEK293 cells (AID 1920064; active means well fitted curve in the direction sought with a large enough effect in the repeat runs; an effect the other way counts as inactive or inconclusive). The method in brief: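 Agonist activity is monitored as intracellular calcium rise in engineered HEK293 cells carrying human KISS1R. Cells are dye-loaded for 1 h at 37 C before compound addition, and fluorescence is recorded for 3 min.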
Chain of KiSS-1 receptor (Homo sapiens) (Q969F8 whole entry, looked up): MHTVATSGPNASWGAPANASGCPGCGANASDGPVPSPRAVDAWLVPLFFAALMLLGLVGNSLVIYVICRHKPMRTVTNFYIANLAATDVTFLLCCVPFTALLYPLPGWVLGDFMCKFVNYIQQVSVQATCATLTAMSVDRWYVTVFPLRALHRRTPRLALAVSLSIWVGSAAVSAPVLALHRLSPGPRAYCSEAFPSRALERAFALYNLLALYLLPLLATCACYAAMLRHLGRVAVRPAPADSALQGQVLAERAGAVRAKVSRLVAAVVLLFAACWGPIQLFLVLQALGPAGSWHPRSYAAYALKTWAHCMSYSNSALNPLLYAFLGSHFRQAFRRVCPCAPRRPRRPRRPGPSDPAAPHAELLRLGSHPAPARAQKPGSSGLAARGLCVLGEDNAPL

A short description of assay [5]: G protein-coupled receptor (GPCR) small molecule agonists, calcium flux assay: HEK293 wild type cell line counter screen (AID 1920065). In outline: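 Seed cells, incubate 18 h (37 C, 5% CO2); add calcium dye, 1 h at 37 C; pin-transfer compounds, ATP control or DMSO; read fluorescence 480/540 nm each second for 3 min.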
The nature of assay [6]: p53 small molecule agonists, cell-based qHTS assay with human liver microsomes: qHTS cell viability counter screen (AID 1963579). Further: nearly all actives have a fitted effect of over 45% in size. In outline: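 Tox21 library compounds, delivered from DMSO stocks, were tested on p53RE-bla cells together with 0.5 mg/mL human liver microsomes and 0.5 mg/mL NADPH (final) over 16 h at 37 C; CellTiter-Glo luminescence served as the cytotoxicity measure.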
On the technique in general: qHTS replaces the single test concentration by a dilution series.

Assay [7] in a line: p53 small molecule agonists, cell-based qHTS assay with rat liver microsomes: qHTS cell viability counter screen (AID 1963580). Further: nearly all actives have a fitted effect of over 45% in size. In outline:
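Cytotoxicity counter screen: intracellular ATP measured by CellTiter-Glo luminescence in the same wells as the beta-lactamase reporter read, on HCT-116 p53RE-bla cells exposed 16 h at 37 C to compounds with rat liver microsomes and NADPH, each 0.5 mg/mL final.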

Assay [8] in a line: p53 small molecule agonists, cell-based qHTS assay: qHTS cell viability counter screen (AID 1963581). Further: nearly all actives have a fitted effect of over 45% in size. In outline:
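Viability was counter-screened in parallel with the p53 agonist reporter by measuring intracellular ATP luminescence in the same HCT-116 p53RE-bla wells after 16 h compound treatment at 37 C.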

For assay [9], the target named is 5-hydroxytryptamine receptor 2A (Homo sapiens) (UniProt P28223). Nature of the assay: 5-hydroxytryptamine receptor 2A (HTR2A) small molecule agonists, cell-based qHTS assay (AID 1963587). Further: nearly all actives have a fitted effect of over 30% in size. In outline:
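CHO cells stably expressing human HTR2A, plated 18 h, loaded with calcium dye 1 h at 37 C. Agonist mode: compounds added and intracellular calcium fluorescence recorded kinetically for 2 min at 1 sec intervals.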

Assay [10] has as its target Muscarinic acetylcholine receptor M1 (Homo sapiens) (UniProt P11229). As to the kind of experiment: Cholinergic receptor muscarinic 1 (CHRM1) small molecule antagonists, cell-based qHTS assay (AID 1963588). Further: nearly all actives have a fitted effect of over 40% in size. Further: potency means the concentration at half of the fitted maximal effect. In outline:
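Compounds were tested at 15 concentrations in three independent runs. Dye-loaded CHRM1-CHO cells were exposed 5 min at room temperature before stimulation by acetylcholine added at 50nM. Intracellular calcium was read kinetically on FDSS for 3 min.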

For assay [11] the target is unchanged. Nature of the assay: Cholinergic receptor muscarinic 1 (CHRM1) small molecule agonists, cell-based qHTS assay (AID 1963589). Further: nearly all actives have a fitted effect of over 35% in size. The method in brief:
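Cells were plated and incubated 18 h at 37 C/5% CO2, loaded with calcium dye for 1 h at 37 C, then treated with compounds in DMSO. Fluorescence was recorded kinetically at 1 sec intervals.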

In assay [12] the target is D(2) dopamine receptor (Homo sapiens) (UniProt P14416). Nature of the assay: Dopamine D2 receptor (DRD2) small molecule antagonists, cell-based qHTS assay (AID 1963595; active means well fitted inhibition curve with a large enough effect in the signal ratio in the repeat runs, with a control signal flat; the % refers to the signal ratio). In outline:
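Antagonist mode in DRD2-HEK293 cells: after compound addition with 0.1 mM Ro20-1724, cells received quinpirole (12 nM) and NKH477 (200 nM) for 30 min at room temperature; HTRF cAMP read after 1 h detection.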

A short description of assay [13]: p53 small molecule agonists, cell-based qHTS assay (AID 1963582; active means well fitted activation curve with a large enough effect in the signal ratio in the repeat runs, not every such curve was filed as active; the % refers to the signal ratio). The method in brief: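 Cells carrying a p53-responsive bla reporter are treated with test compounds for 16 h at 37 C; beta-lactamase activity is then detected with LiveBLAzer B/G FRET substrate after 2 h at room temperature.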
The target of assay [14] is Beta-2 adrenergic receptor (Homo sapiens) (UniProt P07550). As to the kind of experiment: Adrenergic beta2 receptor (ADRB2) small molecule antagonists, cell-based qHTS assay (AID 1963592). Further: series mostly up to about 92 µM; nearly all actives have a fitted effect of over 50% in size. The method in brief:
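Assay format: CHO-ADRB2 cells, 18-20hr seeding at 37C/5% CO2, then compound plus 1nM isoproterenol agonist mix for 0.5hr RT. Homogeneous time-resolved fluorescence cAMP detection after 1hr, expressed as 665/615 nm ratio.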

The target of assay [15] is D(2) dopamine receptor (Homo sapiens) (UniProt P14416). As to the kind of experiment: Dopamine D2 receptor (DRD2) small molecule agonists, cell-based qHTS assay (AID 1963594). Further: nearly all actives have a fitted effect of over 35% in size. The method in brief: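 HEK293 cells stably expressing human DRD2, pre-treated with PDE inhibitor Ro20-1724 (0.1 mM final) and compound 10 min at room temperature, then stimulated with NKH477 (200nM […]) for 30 min. cAMP read by HTRF (665/620 nm).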
Chain of D(2) dopamine receptor (Homo sapiens) (P14416 whole entry, looked up): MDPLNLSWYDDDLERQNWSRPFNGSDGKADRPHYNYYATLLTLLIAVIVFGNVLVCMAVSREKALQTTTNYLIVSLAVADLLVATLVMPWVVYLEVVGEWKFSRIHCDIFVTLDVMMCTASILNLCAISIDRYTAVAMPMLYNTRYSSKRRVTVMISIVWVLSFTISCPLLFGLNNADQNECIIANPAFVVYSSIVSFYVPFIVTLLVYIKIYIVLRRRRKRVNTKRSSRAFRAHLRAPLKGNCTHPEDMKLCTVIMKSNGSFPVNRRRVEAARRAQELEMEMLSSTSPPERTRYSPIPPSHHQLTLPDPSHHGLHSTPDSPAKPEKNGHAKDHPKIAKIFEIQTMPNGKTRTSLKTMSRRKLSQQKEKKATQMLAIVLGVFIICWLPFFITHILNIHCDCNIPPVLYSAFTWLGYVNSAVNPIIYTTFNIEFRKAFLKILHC

Assay [16] can be described thus: cAMP Responsive Elements (CRE) small molecule agonists, cell-based qHTS assay (AID 1963590). In outline: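 Cells carrying a CRE-driven beta-lactamase reporter (HEK 293T) are seeded, incubated overnight (18 h), and treated with test compounds for 3 h at 37 C; reporter activity is then detected with a FRET substrate after 2 h at room temperature.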
Assay [17] in a line: cAMP Responsive Elements (CRE) small molecule antagonists, cell-based qHTS assay (AID 1963591; active means well fitted inhibition curve with a large enough effect in the signal ratio in the repeat runs, not every such curve was filed as active; the % refers to the signal ratio). In outline: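 Cells (CRE-bla HEK 293T, DMEM with 10% dialyzed FBS and 25 mM HEPES) are seeded and incubated 18 h. Compounds are added with NKH477 agonist at 0.25 uM final for 3 h, then FRET substrate for 2 h.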
In assay [18] the target is Beta-2 adrenergic receptor (Homo sapiens) (UniProt P07550). Nature of the assay: Adrenergic beta2 receptor (ADRB2) small molecule agonists, cell-based qHTS assay (AID 1963593).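 Further: CHO cells stably overexpressing human ADRB2.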 In outline:
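CHO cells stably over-expressing ADRB2 were plated overnight at 37C, then dosed with compounds plus a stimulation mix containing 100uM IBMX and 25uM Ro-20-1724 for 0.5hr at room temperature. cAMP was measured by HTRF competition, 1hr.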

Chain of 5-hydroxytryptamine receptor 2A (Homo sapiens) (P28223 whole entry, looked up): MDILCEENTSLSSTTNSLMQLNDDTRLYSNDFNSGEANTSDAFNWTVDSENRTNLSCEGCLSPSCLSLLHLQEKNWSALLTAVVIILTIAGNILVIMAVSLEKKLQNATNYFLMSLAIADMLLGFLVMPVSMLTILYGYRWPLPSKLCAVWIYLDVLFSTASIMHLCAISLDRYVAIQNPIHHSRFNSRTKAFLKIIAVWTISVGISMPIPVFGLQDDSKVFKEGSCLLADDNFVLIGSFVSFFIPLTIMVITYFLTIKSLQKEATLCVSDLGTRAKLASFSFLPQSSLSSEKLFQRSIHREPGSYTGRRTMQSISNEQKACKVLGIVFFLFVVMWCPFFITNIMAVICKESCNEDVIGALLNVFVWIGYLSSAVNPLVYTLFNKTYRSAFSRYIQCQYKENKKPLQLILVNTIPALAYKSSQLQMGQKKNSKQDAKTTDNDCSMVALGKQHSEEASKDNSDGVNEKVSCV
Chain of Gonadotropin-releasing hormone receptor (Homo sapiens) (P30968 whole entry, looked up): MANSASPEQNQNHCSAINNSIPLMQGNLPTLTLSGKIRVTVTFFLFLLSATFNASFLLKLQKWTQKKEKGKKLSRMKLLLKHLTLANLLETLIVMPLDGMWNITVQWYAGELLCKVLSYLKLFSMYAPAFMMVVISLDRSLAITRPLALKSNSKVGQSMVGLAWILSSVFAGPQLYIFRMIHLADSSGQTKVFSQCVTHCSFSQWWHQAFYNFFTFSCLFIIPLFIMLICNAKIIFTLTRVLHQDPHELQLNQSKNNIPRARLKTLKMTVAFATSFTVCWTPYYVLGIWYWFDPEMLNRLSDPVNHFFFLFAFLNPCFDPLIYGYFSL
Chain of Beta-2 adrenergic receptor (Homo sapiens) (P07550 whole entry, looked up): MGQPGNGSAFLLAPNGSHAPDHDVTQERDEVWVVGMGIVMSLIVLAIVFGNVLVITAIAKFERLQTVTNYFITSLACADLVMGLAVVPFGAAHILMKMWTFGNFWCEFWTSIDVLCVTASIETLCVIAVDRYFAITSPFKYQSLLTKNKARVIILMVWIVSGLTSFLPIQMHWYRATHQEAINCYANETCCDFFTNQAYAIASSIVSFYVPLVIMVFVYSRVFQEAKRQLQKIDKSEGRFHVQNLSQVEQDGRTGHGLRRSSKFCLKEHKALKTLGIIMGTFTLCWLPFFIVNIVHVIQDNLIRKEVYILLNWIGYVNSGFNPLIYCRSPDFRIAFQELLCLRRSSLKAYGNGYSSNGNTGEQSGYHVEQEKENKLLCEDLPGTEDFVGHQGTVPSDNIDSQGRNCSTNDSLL
Chain of Muscarinic acetylcholine receptor M1 (Homo sapiens) (P11229 whole entry, looked up): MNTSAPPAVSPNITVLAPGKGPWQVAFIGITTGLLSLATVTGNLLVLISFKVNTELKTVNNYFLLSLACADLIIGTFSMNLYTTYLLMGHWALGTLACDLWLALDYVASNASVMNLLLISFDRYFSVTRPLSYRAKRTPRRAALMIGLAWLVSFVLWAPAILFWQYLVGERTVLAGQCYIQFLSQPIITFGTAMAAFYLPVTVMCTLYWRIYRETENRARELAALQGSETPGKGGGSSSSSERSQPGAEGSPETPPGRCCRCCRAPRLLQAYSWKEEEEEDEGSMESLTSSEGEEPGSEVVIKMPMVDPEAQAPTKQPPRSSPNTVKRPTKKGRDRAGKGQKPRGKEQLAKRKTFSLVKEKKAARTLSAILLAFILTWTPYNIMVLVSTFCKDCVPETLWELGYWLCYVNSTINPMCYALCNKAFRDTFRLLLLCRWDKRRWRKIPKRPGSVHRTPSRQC

Regarding `CCCOc1ccc(S(=O)(=O)N2CCN(CC)CC2)cc1-c1nc2c(CC)n(Cc3ccccn3)nc2c(=O)[nH]1`, the Potency result in assay [1], in assay [2], in assay [3], in assay [4], in [5] and in [6] was “inactive” each time. The Potency entry in [7], in assay [8], in assay [9], in assay [11] and in [12] was “inactive” throughout. In addition, in assay [10], the Potency was 18.8 µM (active).
In the case of `C=C(C)C(=O)OCCOC(=O)CC(C)=O`, the Potency entry in assay [1], in assay [2], in [3], in assay [4], in assay [5] and in assay [6] was “inactive” each time. The Potency entry in [7], in assay [13], in assay [9], in assay [10], in assay [11] and in assay [14] was “inactive” in each case. The Potency entry in assay [15] and in assay [12] was “inactive” throughout.
As to `NCCc1ccn[nH]1`, the Potency entry in [1], in [2], in [3], in [4], in assay [5] and in [6] was “inactive” in each case. The Potency entry in assay [7], in assay [8], in assay [9], in [10], in assay [16] and in assay [17] was “inactive” each time. Besides, the Potency result in assay [14], in [18], in assay [15] and in assay [12] was “inactive” in each case.
Turning to `CCOCCn1c(N2CCCN(C)CC2)nc2ccccc21`, the Potency entry in [1], in assay [2], in assay [3], in assay [4], in assay [5] and in assay [6] was “inactive” each time. Further, the Potency result in [7], in assay [8], in assay [9], in assay [11], in assay [16] and in assay [14] was “inactive” throughout. Further, the Potency result in assay [18], in [15] and in [12] was “inactive” each time.
With `CC(C)(CO)C(O)C(=O)NCCCO` (stereo not drawn), the Potency entry in [1], in [2], in assay [3], in [4], in [5] and in [6] was “inactive” each time. Besides, the Potency result in assay [7], in assay [8], in [16], in assay [17], in assay [14] and in assay [15] was “inactive” each time. The Potency entry in assay [12] is “inactive”.
For `C/C=C1\C(=O)C[C@H]2[C@@H]3CCC4=CC(=O)CC[C@]4(C)[C@H]3CC[C@]12C`, the Potency entry in assay [1], in [3], in assay [4], in assay [5], in [6] and in assay [7] was “inactive” in each case. The Potency entry in [8], in assay [9], in [10], in assay [11], in [14] and in assay [15] was “inactive” in each case. The Potency result in assay [12] is “inactive”. Further, the Potency in [2] was 2.13 µM (active).
For `CC(=O)OCC(=O)[C@@]12OC(C)(C)O[C@@H]1C[C@H]1[C@@H]3C[C@H](F)C4=CC(=O)C=C[C@]4(C)[C@@]3(F)[C@@H](O)C[C@@]12C`, the Potency entry in assay [1], in [2], in assay [3], in assay [4], in assay [5] and in [6] was “inactive” throughout. The Potency result in assay [7], in assay [8], in assay [14], in assay [15] and in assay [12] was “inactive” each time.
As to `COc1ccnc(CS(=O)c2nc3cc(OC(F)F)ccc3[nH]2)c1OC` (stereo not drawn), the Potency entry in [1], in assay [2], in assay [3], in assay [4], in assay [5] and in [6] was “inactive” in each case. The Potency result in assay [7], in assay [8], in [16], in assay [14], in assay [18] and in assay [15] was “inactive” in each case. The Potency entry in assay [12] was “inactive”.
In the case of `CC1=C(CC(=O)O)c2cc(F)ccc2/C1=C\c1ccc(S(C)(=O)=O)cc1`, the Potency result in assay [1], in assay [2], in [3], in [4], in assay [5] and in [6] was “inactive” throughout. For the same compound, the Potency result in assay [7], in assay [8], in assay [14] and in assay [15] was “inactive” in each case.
